# Data as given in PubChem BioAssay AID720607 (Broad Institute, 2013).
# Records with an inconclusive call do not appear. Calls of active or inactive are those of the source.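 How the source made its calls: active means compounds that lower cell viability with a fitted half-maximal potency within a set limit tied to top dose; inconclusive means flat fitted activity from -70 to -30, or unreliable fit; inactive means flat near zero, opposite effect, or weaker potency.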
# Assay: cytotoxicity in CCRF-CEM lymphoblastic leukemia cells – cell-based, CellTiter-Glo ATP luminescence, 8/24/48 h, dry powder, HRAS target identification, dose response (AID 720607)
# Settings: CCRF-CEM viability, 8-48 h; for activity change: top conc, at 35 µM, stronger effect = lower value
SMILES,activity change (8 h series) [%],activity change (24 h series) [%],"activity change, negative = cytotoxicity (at 35 µM (top of the series))"
COC(=O)c1ccc([C@@H]2c3[nH]c4ccccc4c3C[C@@H](C(=O)OC)N2C(=O)CCl)cc1,-77.8,-98.1,–
CC(C)(C)OC(=O)NCCOCCOCCOc1ccc(N(C(=O)CCl)C(C(=O)NCCc2ccccc2)c2cccs2)cc1Cl (stereo not drawn),-88.9,-98.2,–
COc1ccc(N(C(=O)CCl)C(C(=O)NCCc2ccccc2)c2cccs2)cc1Cl (stereo not drawn),-85.7,-98,–
Cc1onc(C(=O)N2CCN(C(c3ccncc3)c3ccncc3)CC2)c1[N+](=O)[O-],-2.67,-2.69,-4.38% (inactive)
C#CCCCC(=O)NCCOCCOCCOc1ccc(N(C(=O)CCl)C(C(=O)NCCc2ccccc2)c2cccs2)cc1Cl (stereo not drawn),-87.7,-97.5,–
Cc1onc(C(=O)N2CCN(C(c3ccc(Cl)cc3)c3ccc(Cl)cc3)CC2)c1[N+](=O)[O-],-63.7,-96.7,–
